Experiment [1] has as its target T1, Serine/threonine-protein kinase Nek9 (Homo sapiens) (UniProt Q8TD19).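 Also: each value is a mean percent inhibition of NEK9.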
T1 sequence (whole entry): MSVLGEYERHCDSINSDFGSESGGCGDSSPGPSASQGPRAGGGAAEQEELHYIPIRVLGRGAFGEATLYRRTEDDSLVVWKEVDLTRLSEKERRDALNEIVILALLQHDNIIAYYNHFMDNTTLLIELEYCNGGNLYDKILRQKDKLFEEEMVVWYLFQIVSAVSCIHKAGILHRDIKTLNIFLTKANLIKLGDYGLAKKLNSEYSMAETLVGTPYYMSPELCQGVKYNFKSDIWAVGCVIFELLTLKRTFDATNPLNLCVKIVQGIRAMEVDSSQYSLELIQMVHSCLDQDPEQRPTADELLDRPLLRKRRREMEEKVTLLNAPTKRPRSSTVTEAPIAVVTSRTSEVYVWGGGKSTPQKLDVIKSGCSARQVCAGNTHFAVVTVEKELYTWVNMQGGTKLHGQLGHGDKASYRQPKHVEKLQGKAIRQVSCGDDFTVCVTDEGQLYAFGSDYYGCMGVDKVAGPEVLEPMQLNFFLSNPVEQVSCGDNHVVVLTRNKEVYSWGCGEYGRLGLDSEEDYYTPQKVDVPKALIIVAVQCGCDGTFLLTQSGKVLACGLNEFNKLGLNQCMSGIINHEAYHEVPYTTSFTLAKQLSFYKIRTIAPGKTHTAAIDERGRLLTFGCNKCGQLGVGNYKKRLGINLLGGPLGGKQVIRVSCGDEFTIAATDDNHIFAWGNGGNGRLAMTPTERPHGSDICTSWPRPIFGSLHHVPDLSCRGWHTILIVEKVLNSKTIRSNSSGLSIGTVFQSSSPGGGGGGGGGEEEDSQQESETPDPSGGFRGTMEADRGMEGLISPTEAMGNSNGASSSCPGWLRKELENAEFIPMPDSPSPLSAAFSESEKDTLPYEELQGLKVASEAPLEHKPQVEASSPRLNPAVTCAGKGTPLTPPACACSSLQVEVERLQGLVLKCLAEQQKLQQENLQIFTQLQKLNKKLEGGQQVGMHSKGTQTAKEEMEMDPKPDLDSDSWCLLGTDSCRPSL
The following applies: at 1 µM.

The target in experiment [2] is Serine/threonine-protein kinase PLK1 (Homo sapiens) (UniProt P53350). The settings on record: at 0.1 µM.
Experiment [3] has the same target. The following applies: at 1 µM.
Experiment [4] has as its target T2, Dual specificity protein kinase TTK (Homo sapiens) (UniProt P33981).
T2 sequence (whole entry): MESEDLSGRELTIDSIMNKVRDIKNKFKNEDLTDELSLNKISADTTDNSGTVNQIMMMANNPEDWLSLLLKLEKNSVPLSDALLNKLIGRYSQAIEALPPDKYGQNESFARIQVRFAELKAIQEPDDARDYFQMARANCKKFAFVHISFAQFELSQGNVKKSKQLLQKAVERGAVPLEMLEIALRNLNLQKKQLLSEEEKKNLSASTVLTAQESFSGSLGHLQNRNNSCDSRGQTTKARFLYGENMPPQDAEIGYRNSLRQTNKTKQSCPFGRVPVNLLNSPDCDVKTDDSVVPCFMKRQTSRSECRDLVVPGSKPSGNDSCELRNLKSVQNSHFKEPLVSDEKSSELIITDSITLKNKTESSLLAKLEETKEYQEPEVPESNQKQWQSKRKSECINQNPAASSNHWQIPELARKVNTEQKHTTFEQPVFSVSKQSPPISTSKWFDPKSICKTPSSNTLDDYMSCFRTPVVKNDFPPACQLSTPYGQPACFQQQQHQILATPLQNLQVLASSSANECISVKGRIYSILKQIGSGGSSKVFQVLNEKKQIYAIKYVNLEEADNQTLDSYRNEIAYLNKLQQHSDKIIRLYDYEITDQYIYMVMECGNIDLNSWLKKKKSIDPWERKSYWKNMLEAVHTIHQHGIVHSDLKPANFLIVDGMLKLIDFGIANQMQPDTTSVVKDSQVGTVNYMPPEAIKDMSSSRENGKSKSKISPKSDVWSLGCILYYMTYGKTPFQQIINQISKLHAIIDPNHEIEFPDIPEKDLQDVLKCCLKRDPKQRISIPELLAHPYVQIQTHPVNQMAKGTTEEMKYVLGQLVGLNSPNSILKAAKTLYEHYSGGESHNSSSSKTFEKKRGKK
The settings on record: at 0.1 µM.

The test system of experiment [5] is T3, Receptor-type tyrosine-protein kinase FLT3 (Homo sapiens), P36888 [D835Y].
T3 sequence (whole entry): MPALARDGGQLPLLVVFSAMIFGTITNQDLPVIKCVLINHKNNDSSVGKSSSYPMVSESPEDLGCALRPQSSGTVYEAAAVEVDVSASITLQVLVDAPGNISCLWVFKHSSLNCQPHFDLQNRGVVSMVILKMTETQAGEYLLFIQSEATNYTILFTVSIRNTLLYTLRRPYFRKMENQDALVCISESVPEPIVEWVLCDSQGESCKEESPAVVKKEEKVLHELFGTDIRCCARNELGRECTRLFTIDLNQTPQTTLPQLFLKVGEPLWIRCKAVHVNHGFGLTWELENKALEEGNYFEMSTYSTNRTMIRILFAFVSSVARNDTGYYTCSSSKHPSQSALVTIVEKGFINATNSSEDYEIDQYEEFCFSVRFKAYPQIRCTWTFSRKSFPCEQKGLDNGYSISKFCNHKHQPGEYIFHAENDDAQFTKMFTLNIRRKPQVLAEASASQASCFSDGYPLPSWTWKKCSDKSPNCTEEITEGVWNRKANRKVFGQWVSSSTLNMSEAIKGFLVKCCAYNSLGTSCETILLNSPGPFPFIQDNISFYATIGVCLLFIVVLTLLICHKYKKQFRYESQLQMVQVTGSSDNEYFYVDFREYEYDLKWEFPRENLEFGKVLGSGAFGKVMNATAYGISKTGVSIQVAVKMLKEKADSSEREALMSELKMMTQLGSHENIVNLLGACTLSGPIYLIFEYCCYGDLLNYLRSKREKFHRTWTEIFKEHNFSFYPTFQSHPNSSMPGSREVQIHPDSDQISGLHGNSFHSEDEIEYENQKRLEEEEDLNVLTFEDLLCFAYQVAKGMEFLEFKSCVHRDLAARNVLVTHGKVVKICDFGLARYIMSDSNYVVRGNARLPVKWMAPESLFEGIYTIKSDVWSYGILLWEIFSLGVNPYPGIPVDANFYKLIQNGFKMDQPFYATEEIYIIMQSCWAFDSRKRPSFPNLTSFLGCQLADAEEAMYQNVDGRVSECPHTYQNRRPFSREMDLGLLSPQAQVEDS
The settings on record: at 1 µM.

Experiment [6] deals with Vascular endothelial growth factor receptor 3 (Homo sapiens) (UniProt P35916). The following applies: at 0.1 µM.
Chain of Vascular endothelial growth factor receptor 3 (Homo sapiens) (P35916 whole entry): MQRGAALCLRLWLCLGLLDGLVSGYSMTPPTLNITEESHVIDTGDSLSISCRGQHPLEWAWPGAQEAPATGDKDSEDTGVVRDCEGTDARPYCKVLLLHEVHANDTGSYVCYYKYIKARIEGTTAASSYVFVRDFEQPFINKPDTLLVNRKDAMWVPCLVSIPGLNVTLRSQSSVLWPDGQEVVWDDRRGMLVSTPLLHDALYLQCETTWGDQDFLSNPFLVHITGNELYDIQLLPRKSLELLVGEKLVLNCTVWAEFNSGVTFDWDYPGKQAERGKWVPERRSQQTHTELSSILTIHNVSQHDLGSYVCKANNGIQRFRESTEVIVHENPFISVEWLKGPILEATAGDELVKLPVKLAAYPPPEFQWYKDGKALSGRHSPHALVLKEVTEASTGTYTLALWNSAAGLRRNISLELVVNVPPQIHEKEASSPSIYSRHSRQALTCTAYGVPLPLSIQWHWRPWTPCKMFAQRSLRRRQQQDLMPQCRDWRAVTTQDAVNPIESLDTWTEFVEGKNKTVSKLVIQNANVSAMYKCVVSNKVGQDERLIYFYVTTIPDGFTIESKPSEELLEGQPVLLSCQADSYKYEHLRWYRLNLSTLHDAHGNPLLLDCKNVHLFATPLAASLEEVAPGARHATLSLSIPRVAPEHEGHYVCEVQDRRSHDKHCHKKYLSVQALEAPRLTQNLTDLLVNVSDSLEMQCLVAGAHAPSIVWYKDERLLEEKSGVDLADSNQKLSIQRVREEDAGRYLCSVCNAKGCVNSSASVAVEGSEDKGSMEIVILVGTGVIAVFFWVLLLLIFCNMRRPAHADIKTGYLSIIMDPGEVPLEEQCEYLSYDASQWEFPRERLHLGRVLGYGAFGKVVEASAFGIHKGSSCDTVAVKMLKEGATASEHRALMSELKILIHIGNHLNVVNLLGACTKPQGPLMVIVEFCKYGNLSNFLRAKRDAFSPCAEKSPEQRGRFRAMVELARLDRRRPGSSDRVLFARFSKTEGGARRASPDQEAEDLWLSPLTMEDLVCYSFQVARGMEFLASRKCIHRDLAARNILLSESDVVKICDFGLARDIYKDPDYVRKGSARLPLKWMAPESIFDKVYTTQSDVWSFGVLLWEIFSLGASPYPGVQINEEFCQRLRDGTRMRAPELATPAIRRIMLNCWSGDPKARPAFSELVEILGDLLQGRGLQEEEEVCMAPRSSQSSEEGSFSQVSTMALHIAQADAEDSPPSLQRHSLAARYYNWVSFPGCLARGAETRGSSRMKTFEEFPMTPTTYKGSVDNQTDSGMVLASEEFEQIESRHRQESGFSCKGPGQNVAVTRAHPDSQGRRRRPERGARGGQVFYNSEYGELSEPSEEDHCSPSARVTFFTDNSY
Experiment [7] shares this target. The settings on record: at 1 µM.
The target of experiment [8] is Macrophage colony-stimulating factor 1 receptor (Homo sapiens) (UniProt P07333). The settings on record: at 0.1 µM.
Experiment [9] has the same target. The settings on record: at 1 µM.
Experiment [10] deals with Tyrosine-protein kinase Fyn (Homo sapiens) (UniProt P06241). The settings on record: at 0.1 µM.
Chain of Tyrosine-protein kinase Fyn (Homo sapiens) (P06241 2-537 limits assumed): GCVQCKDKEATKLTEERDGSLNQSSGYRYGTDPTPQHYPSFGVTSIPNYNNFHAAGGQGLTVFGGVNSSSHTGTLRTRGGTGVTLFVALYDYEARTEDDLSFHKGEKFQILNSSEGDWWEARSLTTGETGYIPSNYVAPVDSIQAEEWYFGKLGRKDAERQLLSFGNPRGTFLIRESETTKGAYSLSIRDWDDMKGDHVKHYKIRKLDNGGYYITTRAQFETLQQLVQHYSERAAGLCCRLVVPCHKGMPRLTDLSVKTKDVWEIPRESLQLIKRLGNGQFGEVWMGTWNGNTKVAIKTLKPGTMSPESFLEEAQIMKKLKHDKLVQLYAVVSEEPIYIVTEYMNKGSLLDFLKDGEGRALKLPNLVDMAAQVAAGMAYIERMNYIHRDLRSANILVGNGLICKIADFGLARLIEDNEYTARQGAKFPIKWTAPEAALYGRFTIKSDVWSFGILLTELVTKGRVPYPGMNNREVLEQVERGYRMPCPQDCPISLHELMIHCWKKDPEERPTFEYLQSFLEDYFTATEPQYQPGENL
For experiment [11] the target is unchanged. The settings on record: at 1 µM.
Experiment [12] concerns the target Tyrosine-protein kinase HCK (Homo sapiens) (UniProt P08631). The settings on record: at 0.1 µM.
For experiment [13] the target is unchanged. The settings on record: at 1 µM.
The target in experiment [14] is Insulin-like growth factor 1 receptor (Homo sapiens) (UniProt P08069). The following applies: at 0.1 µM.
Chain of Insulin-like growth factor 1 receptor (Homo sapiens) (P08069 31-736 limits assumed): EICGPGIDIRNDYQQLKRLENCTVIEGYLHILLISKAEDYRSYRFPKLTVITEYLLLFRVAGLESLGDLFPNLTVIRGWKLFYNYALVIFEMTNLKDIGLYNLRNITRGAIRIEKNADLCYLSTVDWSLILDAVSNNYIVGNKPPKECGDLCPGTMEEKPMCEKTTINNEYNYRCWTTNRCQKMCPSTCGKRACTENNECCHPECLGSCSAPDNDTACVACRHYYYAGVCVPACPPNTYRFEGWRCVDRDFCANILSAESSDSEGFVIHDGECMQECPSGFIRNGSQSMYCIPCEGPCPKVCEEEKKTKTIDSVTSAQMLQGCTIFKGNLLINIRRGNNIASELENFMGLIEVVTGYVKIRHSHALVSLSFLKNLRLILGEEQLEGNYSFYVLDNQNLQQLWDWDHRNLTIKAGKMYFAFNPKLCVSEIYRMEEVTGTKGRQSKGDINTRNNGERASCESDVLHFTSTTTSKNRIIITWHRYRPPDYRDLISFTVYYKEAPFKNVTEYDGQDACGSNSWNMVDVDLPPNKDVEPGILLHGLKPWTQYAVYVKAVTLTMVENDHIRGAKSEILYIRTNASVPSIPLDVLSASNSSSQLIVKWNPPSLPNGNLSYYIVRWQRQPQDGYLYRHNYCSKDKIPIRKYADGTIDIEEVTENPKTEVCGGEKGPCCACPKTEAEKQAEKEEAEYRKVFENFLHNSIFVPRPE
Chain of Insulin-like growth factor 1 receptor (Homo sapiens) (P08069 741-1367 limits assumed): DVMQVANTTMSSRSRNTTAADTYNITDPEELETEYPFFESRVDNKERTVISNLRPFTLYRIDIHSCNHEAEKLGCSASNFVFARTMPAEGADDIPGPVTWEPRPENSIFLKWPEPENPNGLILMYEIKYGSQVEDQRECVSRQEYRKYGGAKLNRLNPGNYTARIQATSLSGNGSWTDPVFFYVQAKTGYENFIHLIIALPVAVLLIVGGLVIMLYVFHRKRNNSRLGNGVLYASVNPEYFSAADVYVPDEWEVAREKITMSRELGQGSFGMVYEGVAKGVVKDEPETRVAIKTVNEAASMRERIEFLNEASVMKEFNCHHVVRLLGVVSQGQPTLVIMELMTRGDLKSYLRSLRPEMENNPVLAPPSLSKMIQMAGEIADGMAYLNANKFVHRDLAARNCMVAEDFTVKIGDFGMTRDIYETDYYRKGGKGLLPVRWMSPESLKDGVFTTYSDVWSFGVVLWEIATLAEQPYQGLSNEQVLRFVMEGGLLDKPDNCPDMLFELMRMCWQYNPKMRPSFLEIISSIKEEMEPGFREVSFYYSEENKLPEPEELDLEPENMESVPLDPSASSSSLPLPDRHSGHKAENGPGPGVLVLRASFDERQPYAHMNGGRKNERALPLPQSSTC
The target is the same in experiment [15]. The following applies: at 1 µM.
Experiment [16] addresses Insulin receptor (Homo sapiens) (UniProt P06213). The following applies: at 0.1 µM.
For experiment [17] the target is unchanged. The settings on record: at 1 µM.
For experiment [18], the target named is Insulin receptor-related protein (Homo sapiens) (UniProt P14616). The following applies: at 0.1 µM.
Chain of Insulin receptor-related protein (Homo sapiens) (P14616 27-742 limits assumed): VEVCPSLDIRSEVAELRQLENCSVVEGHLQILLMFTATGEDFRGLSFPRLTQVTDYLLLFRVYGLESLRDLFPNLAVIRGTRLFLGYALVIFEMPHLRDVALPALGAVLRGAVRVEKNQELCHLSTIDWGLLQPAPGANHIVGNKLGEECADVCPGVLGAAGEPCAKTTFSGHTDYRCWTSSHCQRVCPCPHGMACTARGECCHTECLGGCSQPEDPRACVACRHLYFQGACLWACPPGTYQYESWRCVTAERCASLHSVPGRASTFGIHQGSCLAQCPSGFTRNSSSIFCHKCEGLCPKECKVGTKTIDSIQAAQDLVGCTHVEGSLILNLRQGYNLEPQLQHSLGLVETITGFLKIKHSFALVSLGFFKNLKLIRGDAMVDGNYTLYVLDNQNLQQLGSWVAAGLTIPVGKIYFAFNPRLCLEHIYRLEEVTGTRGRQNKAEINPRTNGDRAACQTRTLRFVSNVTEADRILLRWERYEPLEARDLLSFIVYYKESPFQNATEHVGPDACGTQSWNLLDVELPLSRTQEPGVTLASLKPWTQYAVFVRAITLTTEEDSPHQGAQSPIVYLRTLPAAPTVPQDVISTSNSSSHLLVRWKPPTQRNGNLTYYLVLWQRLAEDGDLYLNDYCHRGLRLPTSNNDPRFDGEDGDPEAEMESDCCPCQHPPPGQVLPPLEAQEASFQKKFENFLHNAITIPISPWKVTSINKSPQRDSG
Chain of Insulin receptor-related protein (Homo sapiens) (P14616 747-1297 limits assumed): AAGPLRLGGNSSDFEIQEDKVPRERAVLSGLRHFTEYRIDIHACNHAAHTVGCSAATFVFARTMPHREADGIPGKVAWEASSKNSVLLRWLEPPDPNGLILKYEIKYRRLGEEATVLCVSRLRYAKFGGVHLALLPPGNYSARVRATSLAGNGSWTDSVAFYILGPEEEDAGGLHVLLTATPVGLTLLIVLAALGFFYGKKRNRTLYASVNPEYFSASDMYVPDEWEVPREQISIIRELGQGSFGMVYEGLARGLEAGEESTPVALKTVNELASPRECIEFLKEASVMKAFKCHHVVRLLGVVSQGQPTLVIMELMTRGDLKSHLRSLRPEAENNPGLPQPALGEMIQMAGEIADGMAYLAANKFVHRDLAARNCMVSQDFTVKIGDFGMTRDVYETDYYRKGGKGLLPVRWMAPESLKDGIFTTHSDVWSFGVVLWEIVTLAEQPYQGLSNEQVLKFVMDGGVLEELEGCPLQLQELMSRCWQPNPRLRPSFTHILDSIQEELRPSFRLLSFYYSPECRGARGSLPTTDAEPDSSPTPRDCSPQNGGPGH
Experiment [19] has the same target. The settings on record: at 1 µM.
In experiment [20] the target is T4, Tyrosine-protein kinase ITK/TSK (Homo sapiens) (UniProt Q08881).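 Also: mean percent inhibition of ITK from the GSK PKIS screen.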
T4 sequence (whole entry): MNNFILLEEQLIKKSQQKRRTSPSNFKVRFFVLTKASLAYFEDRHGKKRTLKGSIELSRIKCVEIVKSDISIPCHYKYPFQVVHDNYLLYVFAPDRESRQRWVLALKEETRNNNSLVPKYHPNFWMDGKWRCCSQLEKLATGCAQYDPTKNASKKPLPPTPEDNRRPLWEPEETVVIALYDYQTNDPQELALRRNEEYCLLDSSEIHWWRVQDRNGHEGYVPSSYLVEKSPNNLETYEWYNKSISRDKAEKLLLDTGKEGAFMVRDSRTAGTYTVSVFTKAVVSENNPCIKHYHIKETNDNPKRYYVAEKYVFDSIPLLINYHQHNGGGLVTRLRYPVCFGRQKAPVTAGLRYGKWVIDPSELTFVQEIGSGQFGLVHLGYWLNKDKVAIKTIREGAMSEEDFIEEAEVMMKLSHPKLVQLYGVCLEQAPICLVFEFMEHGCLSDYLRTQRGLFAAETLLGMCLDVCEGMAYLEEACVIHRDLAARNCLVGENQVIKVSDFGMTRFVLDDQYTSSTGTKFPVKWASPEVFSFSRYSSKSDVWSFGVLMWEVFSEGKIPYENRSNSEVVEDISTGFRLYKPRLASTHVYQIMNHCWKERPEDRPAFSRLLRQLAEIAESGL
The following applies: at 0.1 µM.

In ChEMBL document CHEMBL1961873, “Compounds: GSK PKIS; Assays: Nanosyn kinase panel” (2012) one finds inhibition data, which are given here for three compounds.

Structures are written as SMILES.

Chain of Tyrosine-protein kinase HCK (Homo sapiens) (P08631 2-526 limits assumed): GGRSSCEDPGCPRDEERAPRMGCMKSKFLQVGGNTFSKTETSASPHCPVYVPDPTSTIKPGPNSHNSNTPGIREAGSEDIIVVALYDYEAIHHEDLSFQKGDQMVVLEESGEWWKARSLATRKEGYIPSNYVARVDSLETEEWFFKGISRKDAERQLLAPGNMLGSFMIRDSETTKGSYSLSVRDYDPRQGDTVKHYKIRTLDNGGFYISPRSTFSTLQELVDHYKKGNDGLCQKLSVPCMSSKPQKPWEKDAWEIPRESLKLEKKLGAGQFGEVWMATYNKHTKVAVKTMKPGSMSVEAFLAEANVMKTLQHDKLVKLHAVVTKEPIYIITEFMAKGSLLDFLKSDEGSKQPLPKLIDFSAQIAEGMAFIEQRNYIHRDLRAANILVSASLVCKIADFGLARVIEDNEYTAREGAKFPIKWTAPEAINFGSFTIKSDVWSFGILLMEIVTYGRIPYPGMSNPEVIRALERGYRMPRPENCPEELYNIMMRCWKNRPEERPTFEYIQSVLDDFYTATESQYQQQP

By inhibition is commonly meant the relative decrease from the control value, in per cent. For `C[C@@H](Oc1cc(-n2cnc3ccc(OCC4CCN(C)CC4)cc32)sc1C(N)=O)c1ccccc1C(F)(F)F`, the inhibition in experiment [1] amounted to 102%; in experiment [2], 91.6%; in experiment [3], 94.3%; in experiment [4], 1.25%; in experiment [5], 20.9%; in experiment [6] it was 1.45%. The inhibition in experiment [7] was 18.6%; in experiment [8] it was -4.84%; in [9], 8.46%; in [10] it was 2.33%; in experiment [11], 12.6%; in [12], 3.31%. In addition, the inhibition is 32.6% in experiment [13]; -4.89% in experiment [14]; -1.61% in [15]; -0.09% in [16]; 1.24% in [17]; -3.02% in [18]. The values for the inhibition in experiment [19] and in experiment [20] were -2.86% and -1.81%, respectively.

Regarding `Nc1nccc(-c2c(-c3ccc(F)cc3)ncn2CCCN2CCOCC2)n1`, the inhibition in experiment [1] is 15.2%; in [2], 2.14%; in [3], 4.49%; in experiment [4], 10.5%; in [5], -6.25%; in [6], 15.4%. Further, the inhibition came to 17% in experiment [7]; 2.72% in experiment [8]; 1.51% in experiment [9]; 0.86% in experiment [10]; 4.47% in [11]; 5.16% in experiment [12]. Moreover, the inhibition in [13] came to 6.92%; in experiment [14], 9.8%; in [15] it was 8.95%; in [16], 0.02%; in experiment [17], 3.74%; in experiment [18], 2.13%. Besides, the inhibition in experiment [19] was 5.23%; in experiment [20] it was 1.35%.

As to `Cc1ccc2c(c1)/C(=N/Nc1ccc(S(N)(=O)=O)cc1)C(=O)N2`, the inhibition is 4.02% in experiment [1]; 0.67% in experiment [2]; 1.12% in experiment [3]; 7.53% in [4]; 10.8% in experiment [5]; 2.09% in [6]. For the same compound, the inhibition was 14.6% in experiment [7]; 2.64% in [8]; 16.7% in experiment [9]; 1.22% in experiment [10]; 0.85% in [11]; 1.4% in experiment [12]. The inhibition in experiment [13] was 6.19%; in experiment [14], -1.37%; in experiment [15] it was -2.24%; in experiment [16], -0.03%; in experiment [17], 1.98%; in [18], -1.32%. In addition, the inhibition in experiment [19] is -0.18%; in [20], 0.66%.
